“And” between values parts separate entries of the source, which are not always exact repeats. Equal entries are not always repeated. More than one record can exist for a structure, and the calls need not agree. The source made the active and inactive calls. The calls were made as follows: active = hit-call score of the fitted dose curve at least 0.9, where 1 is the maximum; inactive = score below 0.9.
Read-out: CFLAR gene, CFLAR (gene 8837)
Assay: LTEA_HepaRG_CFLAR: Life Technologies and Expression Analysis (LTEA) Assay for CFLAR gene using HepaRG (AID 2283455)
Conditions: mRNA level, 48 h; actives raise or lower the signal
Summary of the method: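 Gain- or loss-of-signal changes in CFLAR transcript were fitted bidirectionally relative to 0.5% DMSO. Cells (HepaRG, duplicate wells) were dosed for 48 h across eight half-log concentrations topping at 100 uM; quantitation by TaqMan qRT-PCR.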
With C#C[C@]1(O)CC[C@H]2[C@@H]3CCc4cc(O)ccc4[C@H]3CC[C@@]21C the outcome was “inactive”.
In the case of COC(=O)c1ccc(C(=O)OC)cc1, the outcome was “inactive”.
With C[C@]12CC[C@@H]3c4ccc(O)cc4CC[C@H]3[C@@H]1CC[C@@H]2O the outcome was “inactive”.
With O=C(c1ccc(OCCN2CCCCC2)cc1)c1c(-c2ccc(O)cc2)sc2cc(O)ccc12 the AC50 was 65.4 µM (active).
With CCCCOCCOCCO the outcome was “inactive”.
With CC/C(=C(\c1ccccc1)c1ccc(OCCN(C)C)cc1)c1ccccc1 the AC50 was 64.9 µM (active) and 93.4 µM (active).
With C=C(C)C(N)=O the outcome was “inactive”.

Read-out: Forkhead box O1 (FOXO1), FOXO1 (gene 2308)
Assay: LTEA_HepaRG_FOXO1: Life Technologies and Expression Analysis (LTEA) Assay for Forkhead box O1 (FOXO1) using HepaRG (AID 2283456)
Conditions: mRNA level, 48 h; actives raise or lower the signal
Summary of the method: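 Using one lot of HepaRG hepatic cells kept in 0.5% DMSO, the team applied test chemicals in duplicate, half-log dilutions from 100 uM, for 48 h. Expression, normalised to ACTB/GAPDH/POLR2A, was compared with vehicle in either direction.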
For C#C[C@]1(O)CC[C@H]2[C@@H]3CCc4cc(O)ccc4[C@H]3CC[C@@]21C, the outcome was “inactive”.
In the case of COC(=O)c1ccc(C(=O)OC)cc1, the outcome was “inactive”.
In the case of C[C@]12CC[C@@H]3c4ccc(O)cc4CC[C@H]3[C@@H]1CC[C@@H]2O, the outcome was “inactive”.
For O=C(c1ccc(OCCN2CCCCC2)cc1)c1c(-c2ccc(O)cc2)sc2cc(O)ccc12, the AC50 was 86 µM (active).
In the case of CCCCOCCOCCO, the outcome was “inactive”.
For CC/C(=C(\c1ccccc1)c1ccc(OCCN(C)C)cc1)c1ccccc1, the AC50 was 69.8 µM (active) and the outcome was “inactive”.
With C=C(C)C(N)=O the outcome was “inactive”.

Read-out: not listed separately
Assay: CEETOX_H295R_TESTO: CeeTox H295R High-throughput Steroidogenesis Assay for Testosterone (TESTO) (AID 2283457)
Conditions: actives raise or lower the signal
Summary of the method: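 H295R adrenal cells, passage ≤10, exposed to chemicals for 48 h. Testosterone in medium measured by MTBE extraction and HPLC-MS/MS against a 7-point standard curve. Bidirectional fit versus DMSO; MTT viability checked in the same wells.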
For CC=CC(=O)C1=C(C)C=CCC1(C)C, the outcome was “inactive”.
With CC(C)(C)c1cccc(O)c1 the outcome was “inactive”.
For OCCCO, the outcome was “inactive”.
With CC(=N[Si](C)(C)C)O[Si](C)(C)C the outcome was “inactive”.

— PubChem BioAssay (EPA / NIEHS)
